From PubChem BioAssay (NCI) come the findings set out here.

Holding throughout (test): NCI-60 one-dose screen, 48 h (100 = growth as untreated, 0 = no growth, -100 = all killed)
For one experiment, the system named is NCI-H23 lung. The note with it: 10 µM unless noted.
Another experiment concerns NCI-H226 lung. The note with it: 10 µM unless noted.
The next experiment has as its system NCI-H322M lung. The note with it: 10 µM unless noted.
A further experiment deals with HOP-92 NSCLC. The note with it: 10 µM.
In another experiment the test system is NCI-H522 lung. The note with it: 10 µM.
The next experiment deals with A549/ATCC NSCLC. The conditions noted are these: 10 µM unless noted.
For another experiment, the system named is 786-0 renal. The conditions noted are these: 10 µM unless noted.
The subject of another experiment is COLO 205 colon. The note with it: 10 µM unless noted.
Another experiment concerns DU-145 prostate. The note with it: 10 µM unless noted.
The next experiment deals with K-562 leukemia. The conditions noted are these: 10 µM unless noted.
Another experiment concerns MALME-3M melanoma. The note with it: 10 µM unless noted.
A further experiment relates to MDA-MB-231 breast. The note with it: 10 µM unless noted.
The next experiment deals with RXF 393 renal. The conditions noted are these: 10 µM unless noted.
Another experiment deals with SF-268 CNS. The conditions noted are these: 10 µM unless noted.
Another experiment concerns SF-295 CNS. The conditions noted are these: 10 µM unless noted.
Another experiment deals with SF-539 CNS. The note with it: 10 µM unless noted.
Another experiment has as its system UACC-257 melanoma. The conditions noted are these: 10 µM unless noted.
For a further experiment, the system named is M14 melanoma. The note with it: 10 µM unless noted.

This is part of a sample that, as a whole, favours compounds with a hit. Of some 83,000 tested, about 20% had one in any assay.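 Growth was measured after 48 h exposure to one concentration of compound in 96-well plates. Values under 10 count as active.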 Values without a mark were called inactive. Active and inactive are the calls of the source.

With `O=C(NCCNCCO)c1cc([N+](=O)[O-])cc([N+](=O)[O-])c1O`, the growth in the experiment with NCI-H23 lung was 103%; in the experiment with NCI-H226 lung, 97.7%; in the experiment with NCI-H322M lung, 103%; with HOP-92 NSCLC it was 93.9%; in the experiment on NCI-H522 lung it was 91.9%; in the experiment on A549/ATCC NSCLC, 100%. Moreover, the growth is 104% with 786-0 renal; 110% with COLO 205 colon; 99.3% in the experiment with DU-145 prostate; 102% in the experiment with K-562 leukemia; 107% in the experiment with MALME-3M melanoma; 109% in the experiment with MDA-MB-231 breast. In addition, the growth is 109% in the experiment on RXF 393 renal; 102% in the experiment with SF-268 CNS; 101% in the experiment on SF-295 CNS; 106% in the experiment on SF-539 CNS; 103% with UACC-257 melanoma; 102% with M14 melanoma.

For the molecule `CCc1ccc(C(=Nc2ccc(N(C)C(=O)CN3CCN(C)CC3)cc2)c2c(O)[nH]c3ccc(C(=O)OC)cc23)cc1`, the growth in the experiment on NCI-H23 lung is -60.5% (active); in the experiment on NCI-H226 lung it was -26.2% (active); with NCI-H322M lung, -39.7% (active); with HOP-92 NSCLC, -70.7% (active); in the experiment on NCI-H522 lung, -64.1% (active); in the experiment with A549/ATCC NSCLC, -29.3% (active). Further, the growth is -93.3% (active) in the experiment with 786-0 renal; -69.4% (active) in the experiment on COLO 205 colon; -11.5% (active) with DU-145 prostate; -60.7% (active) with K-562 leukemia; -91.8% (active) in the experiment with MALME-3M melanoma; -71% (active) with MDA-MB-231 breast. The growth is -96.8% (active) with RXF 393 renal; -69.9% (active) in the experiment on SF-268 CNS; -88% (active) in the experiment on SF-295 CNS; -98.5% (active) in the experiment with SF-539 CNS; -67.4% (active) in the experiment on UACC-257 melanoma; -86.7% (active) with M14 melanoma.

`COc1ccc2c(c1)/C(=C1/S/C(=N/c3nnc(C)s3)NC1=O)C(=O)N2Cc1ccc(Br)cc1`: the growth is 26.5% with NCI-H23 lung; 54.7% with NCI-H226 lung; 35.1% in the experiment with NCI-H322M lung; 25.7% in the experiment with HOP-92 NSCLC; 29.6% in the experiment with NCI-H522 lung; 20.7% in the experiment with A549/ATCC NSCLC. Moreover, the growth was 34% in the experiment with 786-0 renal; 41.6% in the experiment with DU-145 prostate; 34.8% in the experiment on K-562 leukemia; 68.3% in the experiment on MALME-3M melanoma; 53.4% with MDA-MB-231 breast; 49.6% in the experiment on RXF 393 renal. The growth with SF-268 CNS was 36%; in the experiment on SF-295 CNS it was 15.4%; with SF-539 CNS, 42.7%; in the experiment with UACC-257 melanoma it was 57.4%; in the experiment with M14 melanoma, 37%.

For the molecule `O=C(/C=C\c1ccccc1Cl)c1ccccc1`, the growth in the experiment on NCI-H23 lung is 91.9%; in the experiment with NCI-H226 lung, 86.2%; with NCI-H322M lung, 104%; in the experiment on HOP-92 NSCLC it was 112%; in the experiment on NCI-H522 lung, 100%; in the experiment with 786-0 renal it was 93.9%. The growth in the experiment on COLO 205 colon is 120%; in the experiment with DU-145 prostate, 101%; in the experiment with K-562 leukemia, 102%; in the experiment on MALME-3M melanoma, 98.9%; with MDA-MB-231 breast, 91.7%; in the experiment with RXF 393 renal, 89.7%. The growth in the experiment on SF-268 CNS was 93.4%; with SF-295 CNS, 75.2%; with SF-539 CNS it was 103%; with UACC-257 melanoma, 119%; in the experiment on M14 melanoma, 101%.

In the case of `CCOc1nc(-c2ccccc2)cc2c(O)c(C(=O)N/N=C/c3ccccc3O)[nH]c(=O)c12`, the growth with NCI-H23 lung was 62.7%; with NCI-H226 lung, 106%; with NCI-H322M lung it was 107%; with HOP-92 NSCLC, 82.8%; in the experiment with NCI-H522 lung, 81.9%; in the experiment on A549/ATCC NSCLC it was 85.3%. Moreover, the growth with 786-0 renal is 103%; with COLO 205 colon, 105%; in the experiment with DU-145 prostate, 97.6%; in the experiment on K-562 leukemia it was 115%; with MALME-3M melanoma, 119%; in the experiment on MDA-MB-231 breast, 101%. The growth with RXF 393 renal is 81.3%; with SF-268 CNS, 79.6%; in the experiment with SF-295 CNS, 103%; in the experiment on SF-539 CNS, 117%; with UACC-257 melanoma, 88.6%; in the experiment with M14 melanoma, 101%.

As to `CCOC(=O)c1c2c(cn1Cc1ccccc1)-c1oncc1CC2`, the growth in the experiment on NCI-H23 lung is 106%; in the experiment on NCI-H226 lung, 79.4%; in the experiment on NCI-H322M lung, 92.8%; in the experiment with HOP-92 NSCLC, 61.8%; in the experiment on NCI-H522 lung, 99%; with A549/ATCC NSCLC it was 95.1%. Moreover, the growth in the experiment with 786-0 renal is 83.9%; in the experiment on COLO 205 colon, 123%; with DU-145 prostate it was 107%; in the experiment on K-562 leukemia, 101%; in the experiment with MALME-3M melanoma, 114%; in the experiment on MDA-MB-231 breast it was 90.6%. Moreover, the growth in the experiment on RXF 393 renal was 93.3%; in the experiment on SF-268 CNS it was 83.6%; with SF-295 CNS it was 98.5%; in the experiment on SF-539 CNS, 86%; in the experiment on UACC-257 melanoma, 112%; in the experiment on M14 melanoma it was 111%.

As for `O=C1/C(=C\c2cn(-c3nc(N4CCOCC4)nc(N4CCOCC4)n3)c3ccccc23)c2ccccc2N1c1c(Cl)cccc1Cl`, the growth in the experiment with NCI-H23 lung is 79.7%; with NCI-H226 lung, 60.1%; in the experiment with NCI-H322M lung it was 28.2%; in the experiment with HOP-92 NSCLC, 3.38% (active); in the experiment with NCI-H522 lung, 75.3%; with A549/ATCC NSCLC, 68.4%. For the same molecule, the growth with 786-0 renal is 29.5%; with DU-145 prostate, 57.1%; with K-562 leukemia, 80.6%; in the experiment on MALME-3M melanoma, 95.6%; in the experiment on MDA-MB-231 breast, 76.9%; in the experiment on RXF 393 renal, -10.8% (active). In addition, the growth in the experiment on SF-268 CNS was 57.8%; in the experiment with SF-295 CNS, 37.6%; with SF-539 CNS, 63%; with UACC-257 melanoma, 80.7%; with M14 melanoma, 78.2%.

On to `CC(=O)/C(=C/c1ccc(-c2ccccc2)cc1)C(=O)c1ccccc1`, for which the growth in the experiment on NCI-H23 lung is 91.6%; with NCI-H226 lung, 83.1%; in the experiment on NCI-H322M lung, 100%; in the experiment with NCI-H522 lung, 61.7%; with A549/ATCC NSCLC, 76.4%; with 786-0 renal, 92%. For the same molecule, the growth in the experiment on COLO 205 colon is 93.6%; in the experiment on DU-145 prostate, 87.1%; in the experiment on K-562 leukemia it was 64.2%; in the experiment on MALME-3M melanoma, 89.3%; in the experiment with MDA-MB-231 breast, 92.5%; with RXF 393 renal, 90.6%. Further, the growth in the experiment on SF-268 CNS is 85.9%; in the experiment with SF-295 CNS, 92.3%; in the experiment with SF-539 CNS it was 85.1%; in the experiment with UACC-257 melanoma it was 80.2%; in the experiment with M14 melanoma, 79.8%.

As for `CC(C)CCCCCOC(=O)c1ccccc1SSc1ccccc1C(=O)OCCCCCC(C)C`, the growth in the experiment on NCI-H23 lung is 108%; in the experiment with NCI-H226 lung it was 97.3%; in the experiment on NCI-H322M lung, 132%; in the experiment with A549/ATCC NSCLC, 99.2%; in the experiment on 786-0 renal, 104%; in the experiment with COLO 205 colon it was 109%. Besides, the growth in the experiment with DU-145 prostate was 112%; with K-562 leukemia, 96.3%; in the experiment on MALME-3M melanoma it was 110%; with MDA-MB-231 breast, 99.5%; in the experiment on RXF 393 renal, 120%; in the experiment on SF-268 CNS, 110%. The growth in the experiment on SF-295 CNS was 105%; in the experiment with SF-539 CNS, 99.4%; with UACC-257 melanoma, 102%; in the experiment on M14 melanoma it was 104%.
